These results are taken from PubChem BioAssay (NCATS).

The structures appear in SMILES notation. Inconclusive results are not listed. The source made the active and inactive calls. Calls come from the whole dose curve; as a rule, active = well fitted inhibition curve with a large enough effect; inconclusive = small, poorly fitted or top-dose-only effect; inactive = flat fitted curve, though single readings scatter.

This experiment is described as follows: qHTS of Trypanosoma Brucei Inhibitors: LOPAC Validation (AID 624147). The following applies: purified enzyme assay, luminescence, 45 min; series mostly up to 57.5 µM. The text has this:
Members of the Trypanosomatidae family of parasitic protozoans cause a spectrum of diseases throughout the tropical and subtropical world. Sleeping sickness, caused by two subspecies of Trypanosoma brucei, is endemic to areas of sub-Saharan Africa, while Chagas' disease, a manifestation of Trypanosoma cruzi infection, is prevalent throughout Central and South America. In addition, many species of Leishmania are responsible for a range of cutaneous and visceral diseases, causing ulcers, destructive lesions and kalaazar, a lethal infection of the viscera. These diseases cause severe public health and economic burdens on populations that are often already caught in a tragic cycle of poverty, poor nutrition and disease. Collectively, parasites of the trypanosomatid family infect 30 million people worldwide (~500 million live in endemic areas), and account for ~130K deaths annually. Existing treatments have developed little in the past 50 years, and suffer from toxicity, poor efficacy and resistance; the goal of this project is to develop lead drugs that will be suitable for entry into pre-clinical trials.
Glycolysis in axenically cultured T. cruzi, representing the intracellular pathogenic stage, is also essential for these parasites. {Engel, 1987} This project aims to discover and optimize selective inhibitors of the glycolytic enzyme pyruvate kinase (PYK) from Trypanosoma brucei, the parasite that causes sleeping sickness. […] Trypanosomatid PYKs show significant differences from their human counterparts including only 47-50% sequence identity and different allosteric and activation properties.{Callens, 1992} To this end, a qHTS was done against the MLSMR to discover inhibitors.
NIH Molecular Libraries Probe Production Network [MLPCN]
NIH Chemical Genomics Center [NCGC]
PI Name: Malcolm Walkinshaw, University of Edinburgh
2 uL of TbPYK/substrate buffer (columns 1-3, 5-48) are dispensed into Greiner white solid bottom 1536-well assay plates; column 4 receives only TEA buffer as 0x TbPYK controls. Compounds are then transferred via Kalypsys pin tool equipped with 1536-pin array (10 nL slotted pins, V&P Scientific, San Diego, CA). Following addition of compound, 2 uL of ADP (130 uM final concentration, all columns) is added to initiate the reaction. The plates are then incubated at room temperature for 45 minutes. Kinase-Glo Plus reagent is added (3 uL) and plates incubated for 10 minutes, before being transferred to a ViewLux high-throughput CCD imager (PerkinElmer) wherein single end-point measurements of luminescence are acquired using a clear filter. All reagents are diluted in an assay buffer consisting of 50 mM TEA (pH 7.2), 100 mM KCl, 10 mM MgCl2, 0.05% BSA and 0.01% Tween-20.
All screening operations will be performed on a fully integrated robotic system (Kalypsys, San Diego, CA) containing one RX-130 and two RX-90 anthropomorphic robotic arms (Staeubli, Duncan, SC). Library plates will be screened starting from the lowest and proceeding to the highest concentration. Vehicle-only plates, with DMSO being pin-transferred to columns 5-48, will be inserted uniformly at the beginning and the end of each library in order to monitor and record any shifts in the background, which can be affected by reagent dispensers or loss in enzyme activity over time. Screening data will be corrected, normalized, and concentration-effect relationships will be derived by using publicly-available curve fitting algorithms developed in-house (http://ncgc.nih.gov/pub/openhts).
Take `Cc1nc2ccccn2c(=O)c1CCN1CCC(C(=O)c2ccc(F)cc2)CC1`: the result was inactive.

In the case of `Cc1nc2c([nH]1)c(=O)n(C)c(=O)n2Cc1ccco1`, the compound was called inactive. The result for `Cc1ccc(Cl)c(Nc2ccccc2C(=O)O)c1Cl` reads “inactive”. Turning to `CN1C(=O)CC[C@H]1c1cccnc1`, the call was inactive. With `C[N+](C)(C)CCOC(N)=O`, the call was inactive. In the case of `Cc1nnc(SCC2=C(C(=O)O)N3C(=O)[C@@H](NC(=O)Cn4cnnn4)[C@H]3SC2)s1`, the outcome was inactive. As to `Cc1cc(C)c(/C=C2\C(=O)Nc3ccccc32)[nH]1`, the result was inactive.

Consider `C[C@]12C=CC(=O)C=C1CC[C@H]1[C@@H]3C[C@@H](O)[C@](O)(C(=O)CO)[C@@]3(C)C[C@H](O)[C@@]12F`, for which the outcome was inactive. As for `COCCc1ccc(OCC(O)CNC(C)C)cc1` (stereo not given), the entry is “inactive”. Consider `OC(CCN1CCCCC1)(c1ccccc1)C1CCCCC1` (stereo not given), for which the outcome was inactive. For the compound `Nc1ncn([C@@H]2O[C@H](CO)[C@@H](O)[C@H]2O)c(=O)n1`, the call was inactive.

Take `CC1=NS(=O)(=O)c2cc(Cl)ccc2N1`: the result was inactive. As for `CC(=O)Oc1cc(C(C)C)c(OCCN(C)C)cc1C`, the compound was called inactive. For `N[C@@H](COP(=O)(O)O)C(=O)O`, the compound was classed as inactive.

As for `CC(=O)[C@@]1(O)CC[C@H]2[C@@H]3CCC4=CC(=O)CC[C@]4(C)[C@H]3CC[C@@]21C`, the call was inactive. `CN=C(NC#N)NCCSCc1nc[nH]c1C`: the result was inactive. For `COC(=O)C1=C(C)NC(C)=C(C(=O)OCCN(C)Cc2ccccc2)C1c1cccc([N+](=O)[O-])c1` (stereo not given), the compound was called inactive. Consider `Cc1scc2c1N(C(=O)CN1CCN(C)CC1)c1ccccc1NC2=O`, for which the compound was classed as inactive. On to `CCCCCN(CCCCC)C(=O)C(CCC(=O)O)NC(=O)c1ccc(Cl)c(Cl)c1` (stereo not given), for which the compound was classed as inactive.

As to `CN(C)C/C=C(/c1ccc(Br)cc1)c1cccnc1`, the compound was called inactive. On to `CCCCNc1ccc(C(=O)OCCN(C)C)cc1`, for which the compound was classed as inactive. As for `C#CCN(C)CCCOc1ccc(Cl)cc1Cl`, the entry is “inactive”; as for `NC(=O)c1cn(Cc2c(F)cccc2F)nn1`, “inactive”; as for `CO[C@@]1(NC(=O)CSCC#N)C(=O)N2C(C(=O)O)=C(CSc3nnnn3C)CS[C@@H]21`, “inactive”. Take `O=C(O)CP(=O)(O)O`: the call was inactive. Turning to `O=C(O)CN(CCN(CC(=O)O)CC(=O)O)CCN(CC(=O)O)CC(=O)O`, the result was inactive.

On to `CCCN(CCC)C(=O)C(CCC(=O)O)NC(=O)c1ccccc1` (stereo not given), for which the outcome was inactive. Regarding `C[N+](C)(C)CCOC(=O)CCC(=O)OCC[N+](C)(C)C`, the call was inactive. With `FC(F)(F)c1ccccc1-n1ccnc1`, the call was inactive. Consider `OCCN1CCN(CC/C=C2/c3ccccc3Sc3ccc(C(F)(F)F)cc32)CC1`, for which the compound was called inactive. On to `CCCCNc1c(C(=O)OCC)c(C)nc2c1cnn2CC`, for which the result was inactive. Take `CC(C(=O)O)c1ccc(CC2CCCC2=O)cc1` (stereo not given): the outcome was inactive. `c1cnc(N2CCN(Cc3ccc4c(c3)OCO4)CC2)nc1`: the compound was classed as inactive.

For `CCN(CC)CCCN(c1ccccc1)C1Cc2ccccc2C1`, the outcome was inactive. As for `CN(C)CC[C@@H](c1ccc(Br)cc1)c1ccccn1`, the entry is “inactive”. In the case of `CNC1(C)C2CCC(C2)C1(C)C` (stereo not given), the outcome was inactive. For the compound `C[n+]1cc2c3c(ccc2c2ccc4cc5c(cc4c21)OCO5)OCO3`, the compound was classed as inactive. Regarding `COC(=O)[C@@H](N)Cc1ccc(O)c(O)c1`, the compound was called inactive. For the compound `O=C(CCCN1CCC(O)(c2cccc(C(F)(F)F)c2)CC1)c1ccc(F)cc1`, the compound was classed as inactive. Take `CC(=O)OC(C)C[N+](C)(C)C` (stereo not given): the compound was classed as inactive.
